From PubChem BioAssay (Tox21)
Results filed as inconclusive are left out. Entries that show only a call come without a potency. Active and inactive are the calls of the source. Calls follow the shape of the dose curve; as a rule, active = well fitted cell-killing curve with a large enough effect in the repeat runs; inconclusive = weak or mixed curves; inactive = no such curve, though single readings can be large or run the other way.

Experiment: qHTS assay for identifying genotoxic compounds that show differential cytotoxicity against isogenic chicken DT40 cell lines with known DNA damage response pathways - Rad54/Ku70 mutant cell line (AID 743015); also: nearly all actives have a fitted effect of over 60% in size
Settings: DT40 Rad54/Ku70 mutant viability, CellTiter-Glo, 40 h; series mostly up to 66.8 µM
Excerpt: National Center for Advancing Translational Sciences [NCATS]
NIH Chemical Genomics Center [NCGC]
U.S. Environmental Protection Agency [EPA]
National Institutes of Environmental Health Sciences [NIEHS]
National Toxicology Program [NTP]
U.S. Food and Drug Administration [FDA]
DNA repair pathways play a critical role in cellular homeostasis by repairing DNA damage induced by endogenous processes and xenobiotics. Isogenic chicken DT40 cell lines deficient in different DNA repair pathways can be used to identify genotoxic compounds and aid in characterizing the nature of the DNA damage induced. Two DNA repair-deficient cell lines with disrupted genes, Rad54/Ku70 or Rev3, were used to screen the Tox21 10K compound library. Possible genotoxicity was based on the presence of a significant increase in cytotoxicity in one or more of the DNA repair-deficient cell lines compared to that observed in the parental DNA repair-proficient cell line. CellTiter Glo viability assay (Promega, Madison, WI) was used to measure cell viability in these cells after compound treatment. This assay includes the data from the Rad54/Ku70 mutant cell line.
Tox21 Assay Protocol Summary:
300 DT40 mutant cells in 5 uL/well were dispensed into white, solid-bottom 1536-well plates using a Multidrop Combi (ThermoFisher Scientific, Waltham, MA) dispenser. After the assay plates were incubated at 37 C/5% CO2 for approximately 0.5 hour, 23 nL of compounds dissolved in DMSO, positive controls or DMSO only was transferred into the assay plate by a pintool work station (Kalypsys, San Diego, CA). The assay plates were incubated at 37 C/5% CO2 for 40 hours. After 5 uL per well of CellTiter-Glo reagent was added into each well of the assay plates, the plates were incubated for 30 min at room temperature and the luminescence intensity of the plates was measured using a ViewLux (PerkinElmer, Shelton, CT) plate reader.
Potency is read from the fitted curve at half-maximal effect.

Structure (SMILES) | Potency
CN(C)CCCNCCCN(C)C | inactive
CC(=O)OC/C=C(\C)CC/C=C(\C)CCC=C(C)C | 61.1 µM (active)
CCCCC(CC)COC(=O)c1ccccc1O (stereo not given) | inactive
CC(C)=CCCC(C)CC(=O)O (stereo not given) | inactive
CCC=O | inactive
CO[C@]12C[C@@H](COC(=O)c3cncc(Br)c3)CN(C)[C@@H]1Cc1cn(C)c3cccc2c13 | 11.9 µM (active)
C=C(C)CS(=O)(=O)O | inactive
CCSC(=O)N(CC(C)C)CC(C)C | inactive
COC(C)(C)CCCC(C)CC=O (stereo not given) | inactive
CC(C)CCCC(C)N (stereo not given) | inactive
Cc1ccc(=O)n(-c2ccccc2)c1 | inactive
CN1C(=O)N(C)C(O)C1O (stereo not given) | inactive
Cc1cccc(C)c1NC(=O)C(C)N (stereo not given) | inactive
CCCCOCCOCCOCCCC | inactive
c1ccc(CC2=NCCN2)cc1 | inactive
CCCCCCCCS(=O)(=O)Cl | inactive
O=C(O)c1ccccc1OP(=O)(O)O | inactive
Cc1c(NC(C)C)c(=O)n(-c2ccccc2)n1C | inactive
CC(=O)CC(C)(C)C1CCCCC1 | inactive
O=S(O)CO | inactive

Structure (SMILES) | Potency
O=c1cc(CO)occ1O | inactive
CO[Si](CCCOCC1CO1)(OC)OC (stereo not given) | inactive
N=C(N)c1ccc2cc(OC(=O)c3ccc(N=C(N)N)cc3)ccc2c1 | inactive
CC(=O)c1ccccc1O | inactive
CN(C(=O)c1c(O)c2ccccc2n(C)c1=O)c1ccccc1 | inactive
NS(=O)(=O)c1cc(C(=O)O)cc(N2CCCC2)c1Oc1ccccc1 | inactive
CCn1nc(C(=O)O)c(=O)c2cc3c(cc21)OCO3 | inactive
CC(=O)Nc1ccc(S(N)(=O)=O)cc1 | inactive
CC1=CC(C)C(C=O)CC1 (stereo not given) | inactive
CCc1nccnc1CC | inactive
C1CN(CCOCCN2CCOCC2)CCO1 | inactive
C[N+](C)(C)CC(O)CC(=O)[O-] (stereo not given) | inactive
Cn1c(N)c(N=O)c(=O)n(C)c1=O | inactive
COC(=O)c1cc(C(=O)OC)cc(S(=O)(=O)O)c1 | inactive
COc1nc(N)nc2c1ncn2[C@@H]1O[C@H](CO)[C@@H](O)[C@@H]1O | inactive
Nc1ccc(S(=O)(=O)Nc2ccnn2-c2ccccc2)cc1 | inactive
CC[N+](C)(C)c1cccc(O)c1 | inactive
CC(C)c1cc2c(cc1S(=O)(=O)O)[C@@]1(C)CCC[C@@](C)(C(=O)O)[C@@H]1CC2 | inactive
CN1CCCC1 | inactive
CCN1CCC[C@H]1CNC(=O)c1c(O)c(Cl)cc(Cl)c1OC | inactive
